High-throughput results: PubChem, Broad Institute
Only a sample is shown.
aSyn 5UTR act = Activators working through SNCA 5'UTR binding (MLPCN); hit rate 7.1% among 300,000; activity score, % (tested at 7.5 µM), hits read low; alpha-synuclein 5'UTR reporter, activators screen; in the data active = activity score below about -60%
A number is an active result; i = inactive; + = active, no number.

SMILES	aSyn 5UTR act
Cc1cc(OCC(=O)N(C)Cc2ccccc2)ccc1Br	-67.6
O=C(N/N=C\C=C\c1ccco1)c1cc(-c2ccc3ccccc3c2)n[nH]1	-145.7
O=C(CSc1nnc(-c2cccnc2)o1)Nc1cccc(Cl)c1	-119
CN(C)/C=N/c1ncnc2c1cnn2-c1ccc(C(F)(F)F)cn1	-84
Brc1ccc(-c2csc(/N=C/N3CCOCC3)n2)cc1	-90.0
Nc1c(C(=O)N/N=C/c2cccnc2)cnn1-c1ccccc1	-67
CC(=O)c1sc(-c2ccc(Cl)cc2)nc1C	-100.9
C/C(=N\N=C\c1ccc(N(C)C)cc1)c1cccc([N+](=O)[O-])c1	-68.2
Brc1ccccc1-c1nnc(SCc2nc3ccccc3s2)o1	-244
COc1ccc(-c2ccc(C3C(C#N)=C(N)Oc4n[nH]c(C)c43)o2)cc1 (configuration not stated)	-65
O=C(c1ccc2c(Cl)c3c(nc2c1)CCCC3)N1CCC(N2CCCCC2)CC1	-89
C/C(=N\Nc1nc2ccccc2c(=O)n1O)c1ccco1	-119
COc1ccc(NC(=O)c2cnc3sccn3c2=O)cc1	-133
O=C(NCCc1ccccc1)c1ccncc1	-146
Cc1ccc(C)c(NS(=O)(=O)c2ccc(-c3cnc(C4CC4)o3)cc2)c1	i
CCOC(=O)c1ccc2nc(C)c(C)nc2c1	-88
O=C(/C=C/Nc1ccc(F)cc1)c1ccco1	-143.6
O=C(Nc1ccccc1)c1ccc(-c2ccccc2Cl)o1	-178
O=C(NNC(=S)Nc1ccc(Cl)cc1)c1cccs1	-125
C(=N\Nc1nc2ccccc2[nH]1)/c1c[nH]c2ccccc12	-223.8
O=C(Nc1ccccc1)Nc1nc(-c2ccccc2)cs1	-87.5
CCCN1C(=O)/C(=C2\SC(N3CCCCC3)=NC2=O)c2ccccc21	-159
Cn1c(-c2ccccc2)cnc1NCc1cc(Cl)ccc1O	-66
O=C(O)c1cc(N/N=C/c2ccc3c(c2)OCO3)ccc1Cl	-73
COc1ccc(/C=N/NC2=NCCCCC2)cc1	-86
SMILES	aSyn 5UTR act
CC(C)N1CCc2c(sc(NC(=O)c3ccc4ccccc4c3)c2C(N)=O)C1	-97
CCC(C)NC(=O)c1cc2cc3ccc(OC)cc3nc2s1 (configuration not stated)	-130.7
O=C(Nc1ccc(Cl)c(Cl)c1)Nc1ccccc1O	-105
CCCC(=O)NC(c1ccc2c(c1)OCO2)c1cc(Cl)c2cccnc2c1O (configuration not stated)	i
Cc1occc1C(=O)NCCCc1ccccc1	-71
c1ccc(SCc2nc3ccccc3[nH]2)nc1	-75
Cc1c(C(=O)NCCCN2CCCCC2)oc2ccc3c(c12)C(O)CC1(CCCCC1)O3 (configuration not stated)	i
Cc1nn(-c2nc3ccccc3[nH]2)c(N)c1-c1ccccc1	-183
CN(C)Cc1c(C(=O)N/N=C/c2ccc(OCc3c(F)cccc3Cl)cc2)nnn1-c1nonc1N	-76
CCOc1ccc(/C=C/c2nc(C#N)c(NCCCOC)o2)cc1	-150
O=C1/C(=C/c2cccc3ccccc23)CCCc2ccccc21	-106
CCN(CC)C(=O)c1sc(NC(=O)c2ccc3c(c2)OCO3)c(C(N)=O)c1C	-105
COc1ccc(NC(=O)Cn2nnc(-c3ccccc3NS(=O)(=O)c3ccc(OC)cc3)n2)cc1	i
Cn1nc(-c2ccc(Cl)cc2)nc2c(=O)n(C)c(=O)nc1-2	i
O=C(Nc1ccc(F)cc1)Nc1ccc2c(c1)CCC2	-120
Cc1ccsc1CN(C)C(=O)CCc1nnc(COc2ccccc2)o1	-62.3
NC(=O)N/N=C/c1ccc(-c2cccc(C(F)(F)F)c2)o1	-84
O=C(CSc1ccccc1)Nc1ccc2c(c1)OCCO2	-63.5
COc1ccc(/C=C/C(=O)Nc2ccccc2)cc1OC	-140
Cc1ccc(/C=C/C(=O)c2ccc(C)cc2)cc1	-150
O=C(Nc1nc(-c2cccc3ccccc23)cs1)c1ccc2c(c1)S(=O)(=O)c1ccccc1C2=O	-143
COc1cc(NC(=O)c2cccs2)cc(OC)c1	-90
Cc1nc(C)c(-c2csc(Nc3ccc(F)cc3)n2)s1	-152
O=C(N/N=C(\Cc1ncc[nH]1)c1ccccc1)c1ccccc1	i
O=C(Nc1nc(NC(=O)c2ccco2)n(-c2ccccc2)n1)c1ccccc1	i
SMILES	aSyn 5UTR act
COc1ccc(/C=N/Nc2cc(C)nc3ccc(Br)cc23)cc1	i
Nc1ccc2oc(-c3cccc4ccccc34)nc2c1	i
O=C(CSc1nnc2ccccn12)Nc1ncc(Cl)cc1Cl	-78.2
Cc1cc(C(=O)CN2C(=O)c3ccccc3S2(=O)=O)c(C)n1CC1CCCO1 (configuration not stated)	i
CCC1CCc2c(sc(NC(=O)c3cccnc3)c2C(N)=O)C1 (configuration not stated)	-99
Cc1csc(NC(=O)c2nc3nc(C)cc(C)n3n2)n1	-90.0
CCOC(=O)c1c(C)oc2c1c1c(c3ccccc32)OCN(Cc2ccccn2)C1	-102
CC1(C)CC(NC(=O)c2cc(COc3cccc(C(F)(F)F)c3)on2)CCO1 (configuration not stated)	-93
CC(=O)N1CCN=C1SCc1ccc(C(F)(F)F)cc1	-85
O=C(Nc1ccc2oc(=O)ccc2c1)c1ccco1	-75
O=C(Nc1ccc(-c2cnco2)cc1)c1ccc(F)cc1F	-145.9
COCCNC(=O)/C(C#N)=C/c1ccc(OCc2ccc(F)cc2)cc1	-73.4
Clc1ccc(OCc2nc3ccccc3[nH]2)cc1	-139
CN(C)S(=O)(=O)N1CCC(Oc2ccc(C(=O)NC3Cc4ccccc4C3)cc2)CC1	-65
O=C(Nc1cccc2ccccc12)OCc1cncs1	-62
O=C(Nc1ccc(Cc2ccncc2)cc1)c1cccs1	-65.7
O=C(NNC(=O)c1ccccc1O)c1ccc(Cl)cc1	-81
CC(=O)c1c(C)[nH]c(C(=O)Nc2ccccn2)c1C	-80
O=C(COc1ccccc1Cl)Nc1ccc2c(c1)OCCO2	-151.3
CCCNc1c(F)c(F)c2c(C)c3ccccc3nc2c1F	-80
Cc1cccc2cc(C#N)c(SCC#N)nc12	i
COc1cc2c(O)c3c(c(-c4ccc5c(c4)OCO5)c2cc1OC)C(=O)OC3	i
O=C(Nc1cnc2ccccc2c1)N1CCCCC1	-74
Cc1ccc(-n2cnc3cc(NCc4cccs4)ccc32)cc1	-93.8
COC(=O)c1[nH]c2c(c1C)C(=O)CC(c1cccs1)C2 (configuration not stated)	i
SMILES	aSyn 5UTR act
O=C(OCc1nnc(-c2ccccc2)o1)c1ccc2c(c1)OCCO2	-62.1
CSC1=NC2(CCCCC2)CC12C=CC(=O)C=C2	-62.6
COc1ccc(S(=O)(=O)n2ccc(-c3cnc(-c4ccccc4)s3)n2)cc1	-140
c1ccc2sc(SCc3ccc(-c4nnco4)cc3)nc2c1	-156
O=C(NCc1ccccn1)c1ccc(Cn2c(=S)[nH]c3ccc(Br)cc3c2=O)cc1	i
Cc1nnsc1S(=O)c1ccc(Cl)c(Cl)c1 (configuration not stated)	-89.2
O=C(CCc1ccccc1)Nc1ccccc1	-80
O=C(Nc1cc(=O)[nH]c(=O)[nH]1)c1cc(Cl)ccc1Cl	-65
CCCCn1cnc2c(sc3nc4c(cc32)CSC(C)(C)C4)c1=O	-104
CN(C)S(=O)(=O)c1cccc(C(=O)N=C2N=C3C=CC(Cl)=CN3Cc3ccccc32)c1	-105.3
Cc1ccc(-c2nc(NCc3ccco3)n(C(=O)c3ccco3)n2)cc1	-143
CCN(CC)c1ccc(/C=N/n2c(-c3ccccc3Br)n[nH]c2=S)cc1	i
